PubChem BioAssay AID652039 (The Scripps Research Institute Molecular Screening Center, 2013)
Among all 370,000 compounds or so, about 3,300 (0.89%) were called active. Many of the other results were omitted from the sample, so actives are more common in it than they were. Unmarked numbers belong to inactive results.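 The calls were made as follows: active = activation above the mean of all tested compounds plus 3 SD, computed per campaign excluding outliers beyond control limits (cut at about 13% in these data); inactive = the rest.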

biological target: Kallikrein-7 (Homo sapiens) (UniProt P49862); assay: proKLK7 zymogen activators, primary screen, biochemical, fluorescence intensity (AID 652039); conditions: purified proKLK7, EDANS-DABCYL substrate fluorescence; at 7 µM; stronger effect = higher value; 100% is mature enzyme control, 0% vehicle
Sequence (P49862 whole entry, looked up): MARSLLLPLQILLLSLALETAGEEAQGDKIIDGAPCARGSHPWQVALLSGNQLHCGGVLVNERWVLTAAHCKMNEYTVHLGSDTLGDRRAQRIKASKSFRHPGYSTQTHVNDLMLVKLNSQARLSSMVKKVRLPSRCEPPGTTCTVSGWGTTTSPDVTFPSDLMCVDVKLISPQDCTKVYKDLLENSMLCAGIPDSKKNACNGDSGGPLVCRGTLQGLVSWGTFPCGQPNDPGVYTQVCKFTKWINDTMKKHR

Compound	activation
COc1cc(C(=O)NC(=S)NCc2ccco2)cc(OC)c1OC	0.52%
Cc1cccc(NC(=O)c2ccc3c(=O)n(CC4CCCO4)c(=S)[nH]c3c2)c1 (configuration not stated)	-0.97%
CCN(CC)Cc1c(C(=O)N/N=C/c2cccc(OCc3ccc(F)cc3)c2)nnn1-c1nonc1N	0.38%
COc1ccc(S(=O)(=O)N2CCN(C(=O)N(C)C)C2C)cc1 (configuration not stated)	0.63%
O=C(N1CCOCC1)N1CC[C@H]2[C@H](CCCN2Cc2ccc(F)cc2)C1	0.18%
COc1ccc(C(=O)OCCN2CCN(C3CN(Cc4cn(Cc5ccccc5F)nn4)S(=O)(=O)C3)CC2)cc1OC (configuration not stated)	0%
CC(OC(=O)c1ccccc1NCCO)C(=O)Nc1ccnn1C(C)C (configuration not stated)	32.9% (active)
O=C(Nc1ccccc1)N1CCN(Cc2nc3ccccc3c(=O)[nH]2)CC1	0.5%
Cc1ccc(Cn2cc(COC(=O)N(C)Cc3ccccc3)nn2)cc1	0.39%
COC(=O)[C@]12C[C@H](CC(=O)N3CCN(C(=O)C4CC4)CC3)C(=O)N(Cc3ccc4c(c3)OCO4)C1=C[C@H](C(C)(C)C)O[C@@H]2C	0.05%
O=C(NC1CCCCN(Cc2ccc(Cl)cc2)C1=O)c1ccc(Br)cc1 (configuration not stated)	-0.15%
COC(=O)[C@H](C(C)C)N1CCc2nnn(Cc3ccc(C)cc3)c2-c2ccccc2S1(=O)=O	-0.1%
Cc1ccc(C)c(NC(=O)CCS(=O)(=O)c2ccccc2)c1	-0.69%
CCOC(=O)[C@@]12CN(C(=O)OC(C)(C)C)CC=C1N(Cc1ccc(OC)cc1)C(=O)[C@H]2CC(=O)NCc1ccc(OC)c(OC)c1	0.61%
COc1cc(C(=O)N2CCN(C)CC2)cc(OC)c1OC	-0.27%
Cc1nc2ccccc2cc1O	41.8% (active)
CN(C(=O)c1ccccc1)c1nccnc1C#N	-0.08%
Clc1ccc(-n2c(SC/C=C/c3ccccc3)nnc2-c2ccco2)cc1	0.14%
CC(C)Oc1cc(F)ccc1-c1cc(C(=O)Nc2cccc(Cl)c2)[nH]n1	-0.65%
C#CCCN([C@H](C(=O)OC)C(C)C)S(=O)(=O)c1ccc(F)cc1Br	-0.16%
Cn1nc(-c2ccc(Cl)cc2)c2cc(C(=O)NCc3ccco3)sc21	-17.3%
CN(CCc1ccccn1)C1CCCN(S(=O)(=O)c2ccccc2Cl)C1 (configuration not stated)	0%
COC(=O)c1ccc(C2C3=C(Nc4nnnn42)c2ccccc2OC3)cc1 (configuration not stated)	30.4% (active)

Compound	activation
CC1CCN(c2ccc(C(=O)O)cc2NS(=O)(=O)c2ccc(Br)s2)CC1	0.65%
COc1ccnc(NC(=S)N2CCN(c3ncc(C(F)(F)F)cc3Cl)CC2)c1	0.32%
CCOc1ccc(N2C(=O)CC(N(O)c3ccccc3)C2=O)cc1 (configuration not stated)	95.9% (active)
COc1ccc(C(=O)NCC2CCCN2S(=O)(=O)c2cccs2)cc1OC (configuration not stated)	0.25%
Cc1[nH]c(=O)c(C(=O)/C=C/c2ccccc2)c2c1CCCC2	-0.01%
CCc1nc(Nc2ccc(NC(C)=O)cc2)c2oc3ccccc3c2n1	172% (active)
Cc1ccc(O)c(CCc2ccccc2)n1	-0.18%
COC(=O)c1cc(C(=O)OC)cc(N2C(=O)CC(N3CCN(c4ccccc4)CC3)C2=O)c1 (configuration not stated)	-0.42%
COc1ccc(-c2cc(-c3nnc(SCc4ccc([N+](=O)[O-])cc4)n3N)[nH]n2)cc1	0.29%
CC(C)N1C(=O)c2ccccc2NC(=O)C1C(=O)NCc1cccs1 (configuration not stated)	0%
N#CC1=C(N)Oc2c(sc3ccccc23)C1c1ccco1 (configuration not stated)	15% (active)
CCC(C)[C@@H](C(=O)OC)N(CCc1cn(Cc2ccccc2)nn1)S(=O)(=O)c1ccccc1Br (some centres not stated)	0.31%
CC(=O)Nc1ccc(S(=O)(=O)NCC(=O)OCc2cc(=O)oc3ccc4ccccc4c23)cc1	273% (active)
CCCOc1ccc2c3c(c(=O)oc2c1OCCC)CCC3	-1.41%
Cc1ccccc1NC(=O)Cn1nnc(-c2ccccc2F)n1	-0.28%
CCC(=O)Nc1c(S(=O)(=O)c2ccccc2)c2nc3ccccc3nc2n1Cc1ccccc1	-55%
CCOCc1nnc(NC(=O)CCS(=O)(=O)Cc2ccccc2)s1	0.26%
Nc1[nH]c(/C=C2/CCCCC2n2[nH]c(=O)n(-c3ccccc3)c2=O)c(Cc2ccccc2)[n+]1Cc1ccccc1 (configuration not stated)	-0.08%
Cc1ccc(-c2nnc(SCC(=O)Nc3ccc(Oc4ccccc4)cc3)n2Cc2ccco2)cc1	-0.21%
Cc1ccc(S(=O)(=O)N2CCC(C(=O)OCC(=O)N3CC(=O)Nc4ccccc43)CC2)cc1	0.15%
CC(=O)NN1C(=O)c2ccccc2NC1c1ccccc1 (configuration not stated)	15.6% (active)
Cc1cc(C(=O)OCC(=O)Nc2nccs2)c2ccccc2n1	-2.12%
COc1ccc(CSc2nnc(SCC(=O)Nc3ccccc3C(F)(F)F)s2)cc1	0.45%

Compound	activation
C=CCN1C(=O)[C@@H](CC(=O)N2CCN(C(=O)c3ccco3)CC2)[C@]2(C(=O)OC)CCCCC=C12	0.64%
O=C1Nc2ccccc2OC1CC(=O)N1CCCCCCC1 (configuration not stated)	0.05%
COCc1cc(=O)oc2cc(NS(=O)(=O)c3ccc(C)cc3)ccc12	15.2% (active)
CCCCC(=O)Nc1ccc(C(=O)NCCCn2ccnc2)cc1	0%
CC(=O)Nc1ccc(NC(=O)c2ccc3c(c2)C(=O)N(c2ccccc2C)C3=O)cc1	-0.23%
O=S1(=O)c2ccc(N3CCN(Cc4ccccc4F)CC3)cc2Oc2ccccc2CN1Cc1cn(Cc2ccc(Cl)cc2)nn1	-0.98%
COC(=O)[C@H](C(C)C)N(CCc1cn(Cc2ccccc2)nn1)S(=O)(=O)c1ccc(F)cc1Br	0.93%
C=CCN1[C@@H](Cc2ccccc2)COc2cccc(N3CCSCC3)c2S1(=O)=O	0.85%
COCC(C)OC(=O)c1c(N)n(CCCN2CCOCC2)c2nc3ccccc3nc12 (configuration not stated)	16.3% (active)
CCOC(=O)CSc1nc2c(c(=O)n(Cc3ccccc3Cl)c(=O)n2C)n1C	-0.44%
COc1ccc(OCC(=O)N2CCN(C(=O)c3cccs3)CC2)cc1	0.07%
CC(C)CNS(=O)(=O)CC1NCCc2ccccc21 (configuration not stated)	-0.37%
Cc1ccc(S(=O)(=O)N2CCN(C(=O)c3ccccc3-c3nc4ccccc4s3)CC2)c(C)c1	-0.15%
C=CCN1C(=O)[C@H](CC(=O)NCCCN2CCCC2=O)[C@@]2(C(=O)OCC)CCCC=C12	-0.44%
COCc1c(N)c(C)nc(Cl)c1C#N	-1.78%
CC(C)CCNc1nc(N2CCCC2)c2c(c1C#N)CCN(C)C2	-0.46%
CN1[C@H](Cc2ccccc2)COc2cccc(N3CCSCC3)c2S1(=O)=O	0.48%
Cc1c(NC(=O)C(C)OC(=O)c2ccccc2O)c(=O)n(-c2ccccc2)n1C (configuration not stated)	1.12%
COc1ccc(OC)c(Cc2cnc3nc(N)nc(N)c3c2C)c1	-0.29%
O=C(Nc1cccc(Cl)c1)OC1CC2CC1[C@H]1CCCCN1[C@H]2Cc1ccccc1 (some centres not stated)	-0.47%
Cc1oc2nc(SCC(=O)Nc3ccc(S(N)(=O)=O)cc3)nc(NC(=O)c3ccccc3)c2c1C	16.3% (active)
CCCCNC(=O)C[C@@H]1C(=O)N(CCc2ccc(Cl)cc2)C2=CCCC[C@]21C(=O)OCC	0.21%
O=c1[nH]c(CN2CCOCC2)nc2scc(-c3ccccc3)c12	-0.59%

Compound	activation
O=C(Oc1ccccc1)Oc1ccc2c(c1)oc(=O)c1ccccc12	-0.49%
CC(C)=NN1C(=O)c2ccccc2NC1(C)C	13% (active)
Cc1cc(C)nc(Nc2n[nH]c(-c3ccccc3N)n2)n1	6.37%
COc1cc(/C=C/C(=O)Nc2ccc(OC)c(S(=O)(=O)N3CCOCC3)c2)ccc1OCC#N	40.2% (active)
COc1nc(N=C(N)N)nc2c(C)cccc12	22.7% (active)
COc1ccc(CCNC(=O)c2cc3sccc3n2C)cc1OC	-0.31%
CCc1cc(=O)oc2cc(C)cc(OCC(=O)N3CCC[C@@H]3C(=O)O)c12	2.84%
CCN(C(=O)[C@@H](C1CC1)[C@@H](O)c1ccc2ccccc2c1)c1ccccc1	0.13%
COc1c(N2CCN(C(=S)Nc3ccccc3F)C(C)C2)c(F)cc2c(=O)c(C(=O)O)cn(C3CC3)c12 (configuration not stated)	17.9% (active)
Nn1c(SCC(=O)Nc2cccc3ccccc23)nnc1-c1cc(-c2ccc(F)cc2)n[nH]1	0.42%
C/C(N)=C(/C#N)C(=O)COC(=O)c1cc(-c2cccc(Br)c2)nc2ccccc12	0.31%
CCC1=C(C(=O)OC)C(c2cc(OC)ccc2OC)C(C#N)=C(N)O1 (configuration not stated)	15.6% (active)
CCCCCCN1CCS(=O)(=O)N(Cc2ccc(C(F)(F)F)cc2)C(C(=O)OC)C1 (configuration not stated)	0.5%
COc1ccc(S(=O)(=O)n2cnc3ccccc32)c(C)c1	-0.43%
CN[C@H]1C[C@H]2c3cc(N4CCOCC4)ccc3CCN2C[C@H]1[C@H](C)O	-0.23%
Cc1cccc(C)c1NC(=O)C(c1cccc(F)c1)N1CCN(C)CC1 (configuration not stated)	-0.04%
COc1cccc(N(C)C(=O)[C@@H](C)[C@@H](O)c2ccc3ccccc3c2)c1	-0.02%
O=C(NCCc1c[nH]c2ccccc12)OCc1cn(-c2c(F)cccc2F)nn1	0.33%
Cn1c(=O)c2cc(NC(=O)NCCc3cccs3)ccc2n1Cc1cccc(C(F)(F)F)c1	-1.5%
COCC(=O)N[C@@H]1C[C@@H]2O[C@@H](CO)CC[C@@H]2O[C@@H]1CCc1ccc(-c2ccccc2)cc1	-0.04%
Cc1ccc(Cn2cc(CN3[C@@H](C)COc4cc(Br)ccc4S3(=O)=O)nn2)cc1	0.74%
Cc1cccn2c(=O)c3cc(C#N)c(=O)n(CCCN4CCOCC4)c3nc12	39.9% (active)
COC(=O)[C@]12C[C@H](CC(=O)NCCCN3CCCC3=O)C(=O)N(CCc3ccc(OC)c(OC)c3)C1=C[C@H](COCc1ccccc1)O[C@@H]2C	-0.02%
